# Experimental data published in PubChem BioAssay AID1508602 (The Scripps Research Institute Molecular Screening Center, 2020).
# In all, about 650,000 compounds went through this assay and about 6,800 (1%) were called active. Rule as the data show it: active = activation above about 4.9%; inactive = the rest. Only a selection was taken, and actives are over-represented in it overall.
# Molecular target: G-protein coupled receptor 151 (Homo sapiens) (UniProt Q8TDV0)
# Test: activators of human GPR151, primary screen, cell-based, PathHunter beta-arrestin, luminescence (AID 1508602);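 also: 0% = median of compound wells and 100% = cells with positive control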
# Details: PathHunter beta-arrestin GPR151 cells, at 11.2 µM, active compounds read high
# G-protein coupled receptor 151 (Homo sapiens), sequence (Q8TDV0 whole entry, looked up): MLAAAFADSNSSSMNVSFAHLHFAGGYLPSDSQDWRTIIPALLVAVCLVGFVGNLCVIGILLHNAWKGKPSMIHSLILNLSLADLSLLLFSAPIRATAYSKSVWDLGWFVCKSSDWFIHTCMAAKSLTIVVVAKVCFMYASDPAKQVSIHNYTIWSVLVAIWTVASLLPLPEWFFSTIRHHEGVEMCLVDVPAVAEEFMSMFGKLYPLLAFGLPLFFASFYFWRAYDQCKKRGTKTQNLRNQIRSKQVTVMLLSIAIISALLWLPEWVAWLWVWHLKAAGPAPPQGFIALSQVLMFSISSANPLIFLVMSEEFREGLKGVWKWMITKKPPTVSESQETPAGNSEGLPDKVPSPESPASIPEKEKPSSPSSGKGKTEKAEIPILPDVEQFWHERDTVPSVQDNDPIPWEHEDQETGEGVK
row,SMILES,activation
1,O=C1N[C@@H](Cc2ccc(Cl)cc2)C(=O)N2C[C@@H](NCc3nc(-c4ccc(F)cc4)cs3)C[C@@H]12,-2.22% (inactive)
2,COc1ccc(CC(=O)Nc2ccc(C(=O)Nc3ccccc3C(=O)O)cc2)cc1,1.57% (inactive)
3,COCc1cc(C)c(C#N)c(N(C)C)n1,0.894% (inactive)
4,FC(F)(F)c1cccc(CNc2ccnc(N3CCOCC3)n2)c1,0.285% (inactive)
5,Cc1nn2c(N3CCNCC3)c3c(nc2c1-c1ccccc1)CCC3,-1.05% (inactive)
6,Cc1ccsc1C(=O)OCc1nc2ccccc2s1,-2.54% (inactive)
7,C=CSC1=C(C#N)C(c2cccc3ccccc23)CC(=O)N1 (configuration not stated),0.0614% (inactive)
8,COCCCNC(=O)c1nnc(-c2ccccc2)o1,-0.472% (inactive)
9,COc1ccc(F)c(CC2(CCC(=O)N(CCO)Cc3ccccc3)CCC(=O)N2)c1 (configuration not stated),-0.346% (inactive)
10,Cc1ccc(N2C(=O)CC(N3CCN(C(c4ccccc4)c4ccccc4)CC3)C2=O)c(Br)c1 (configuration not stated),-0.0796% (inactive)
11,O=C1c2cccnc2C(=O)N1Cc1ccc(S(=O)(=O)NCc2ccccc2Cl)cc1,-0.655% (inactive)
12,Cc1ccc(Cn2cc(C#N)c([N+](=O)[O-])n2)cc1,2.65% (inactive)
13,CN(C)CC(C)(O)c1ccc2c(c1)CN(C(=O)c1cc(-c3ccsc3)n[nH]1)CCO2 (configuration not stated),-0.659% (inactive)
14,Cc1c2cnn(CC(=O)NCC(C)c3ccccc3)c(=O)c2c(C)n1Cc1ccccc1 (configuration not stated),-0.872% (inactive)
15,C/C(CC(=O)Nc1cccc(F)c1)=N\NC(=O)c1cccc(C)c1,0.312% (inactive)
16,CCOC(=O)c1cc2cc(-c3c(C)oc4cc(OC(C)=O)ccc4c3=O)ccc2o1,6.66% (active)
17,O=C(Nc1cc(Cl)cc(Cl)c1)c1ccc(F)c(S(=O)(=O)NCc2ccco2)c1,0.664% (inactive)
18,CN1CCN(CC(O)COCc2ccc3c(c2)OCO3)CC1 (configuration not stated),10.1% (active)
19,Cc1ccc(CSCc2nnc(SCC(=O)Nc3nccs3)n2C)cc1,0.977% (inactive)

row,SMILES,activation
1,Cc1cc(N2CCOCC2)ccc1/C=C1\C(=O)NC(=S)N(c2ccccc2)C1=O,0.368% (inactive)
2,COc1ccc(C(=O)Nc2ccc(S(=O)(=O)NC(C)C)cc2)cc1,5.49% (active)
3,Cc1cc(C(=O)N2CCOCC2)c2ccccc2n1,-0.327% (inactive)
4,COC(=O)[C@@H]1CC(O)CN1C(=O)C12CC3CC(CC(C3)C1)C2 (some centres not stated),6.17% (active)
5,CNC(=O)c1c(NC(=O)c2ccc(OC)cc2)sc2c1CCCCC2,-1.51% (inactive)
6,CCCCCC(=O)N/N=C(\C)c1ccc(O)cc1,-1.26% (inactive)
7,CCOCCCNC(=O)/C(C#N)=C/c1c(Oc2ccc(CC)cc2)nc2ccccn2c1=O,-7.56% (inactive)
8,CCOC(=O)c1c(NC(=O)COC(=O)C(C)c2c(F)c(F)cc(F)c2F)sc2c1CCCC2 (configuration not stated),1.7% (inactive)
9,C=CCn1c(SCC(=O)NCc2ccco2)nc2sc3c(c2c1=O)CCC(C)C3 (configuration not stated),-1.7% (inactive)
10,O=C(Nc1ccc(-c2ccncc2)cn1)C1COc2ccccc2O1 (configuration not stated),-2.03% (inactive)
11,O=CN1CCN(CCC(=O)Nc2ccccc2)CC1,5.13% (active)
12,O=C(CSc1nc2ccccc2c(=O)n1CCCN1CCN(c2cccc(Cl)c2)CC1)N1CCCCCC1,0.298% (inactive)
13,C#CCN=Cc1c(O)n(CC)c(=S)n(CC)c1=O,-0.872% (inactive)
14,COc1ccc(NC(=O)c2sc3ncnc(N4CCCCC4)c3c2C)cc1OC,0.695% (inactive)
15,COc1cccc(NC(=O)c2cc([N+](=O)[O-])ccc2NC(=O)CNCc2cccnc2)c1,-1.03% (inactive)
16,CC(C)C[C@@H]1NC(=O)[C@H]2CN(Cc3ccccc3Cl)CCN2C1=O,1.34% (inactive)
17,CC(C)[C@@H](N)Cn1nc(-c2cccs2)ccc1=O,0.507% (inactive)
18,O=C(NCCc1ccccn1)c1cn2ccsc2n1,0.225% (inactive)
19,Cn1ncc2c(NNC(=O)Cc3cccc4ccccc34)ncnc21,6.03% (active)

row,SMILES,activation
1,Cn1c(SCCN2CCCCC2)nnc1C1CCN(C/C=C/c2ccco2)CC1,1.24% (inactive)
2,COc1ccc(C(=O)Nc2sc3c(c2C(N)=O)CCCC3)cc1,5.12% (active)
3,COc1cc(C(C)=Nc2c(C)n(C)n(-c3ccccc3)c2=O)cc(O)c1OC,5.37% (active)
4,CC(=O)N(c1nc(C=O)cs1)c1ccccc1F,1.55% (inactive)
5,CCCCN(C)CCCN(Cc1ccco1)C(=S)Nc1ccc(Cl)c(C)c1,-0.264% (inactive)
6,CSc1ccc(/C=N/NC(N)=S)cc1,0.328% (inactive)
7,COc1ccccc1/C=C(/C#N)c1nc2ccccc2[nH]1,-0.79% (inactive)
8,CCSc1nc2sccn2c(=O)c1C(=O)NC(Cc1ccccn1)C(F)(F)F (configuration not stated),4.95% (active)
9,Cc1ccc(/C(O)=C2\C(=O)C(=O)N(c3nnc(C)s3)C2c2cccc(Oc3ccccc3)c2)cc1 (configuration not stated),2.53% (inactive)
10,CC(C)C(=O)NNS(=O)(=O)c1ccc([N+](=O)[O-])cc1,6.82% (active)
11,Cc1ccc(NCc2ccccc2CO)cc1,-5.47% (inactive)
12,Cc1ccc(NC(=O)c2c[nH]c(=O)[nH]c2=O)cc1S(=O)(=O)N1CCCCC1,-0.749% (inactive)
13,O=C(N/N=C/c1ccccc1O)c1cc(-c2ccc(Cl)cc2)n[nH]1,-0.397% (inactive)
14,C[C@H]1Cc2c(COc3ccccc3)nc3c(c2CO1)CN(C(=O)NCc1ccco1)CC3,8.56% (active)
15,COc1cc(Nc2ccnc(Nc3ccc(N4CCOCC4)cc3)n2)cc(OC)c1OC,5.76% (active)
16,CCc1nc(N2CCC(C(=O)O)CC2)c2oc3ccccc3c2n1,-2.33% (inactive)
17,Cc1ccc(NC(=O)CSc2nnc(-c3ccc(O)cc3)n2C)cc1N,-0.276% (inactive)
18,COc1ccccc1Nc1nc(-c2ccc(Br)cc2)cs1,-0.402% (inactive)
19,CCc1cccc(OCC(=O)Nc2ccc3c(c2)OCCO3)c1,-1.18% (inactive)
